# Measured values taken from PubChem BioAssay (NCI).
# The panel holds about 83,000 compounds, 20% with a hit somewhere; the sample as a whole holds those more often.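 The test compound was applied at a single concentration to cells in 96-well plates for 48 hours, and percent growth was recorded.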 Unmarked numbers belong to inactive results. Active and inactive are the calls of the source. Rule for the calls: active = growth percent below 10; inactive = the rest.
# Key:
# Assay in all cases: NCI-60 one-dose screen, 48 h (100 = growth as untreated, 0 = no growth, -100 = all killed)
# Conditions in all cases: 10 µM unless noted
# SR leukemia = tested on: SR leukemia
# RPMI-8226 leukemia = tested on: RPMI-8226 leukemia
# OVCAR-8 ovarian = tested on: OVCAR-8 ovarian
# OVCAR-5 ovarian = tested on: OVCAR-5 ovarian
# OVCAR-4 ovarian = tested on: OVCAR-4 ovarian
# SK-OV-3 ovarian = tested on: SK-OV-3 ovarian
# IGROV1 ovarian = tested on: IGROV1 ovarian
# OVCAR-3 ovarian = tested on: OVCAR-3 ovarian
# HS 578T breast = tested on: HS 578T breast
# NCI/ADR-RES ovarian = tested on: NCI/ADR-RES ovarian
Structure (SMILES),growth (SR leukemia),growth (RPMI-8226 leukemia),growth (OVCAR-8 ovarian),growth (OVCAR-5 ovarian),growth (OVCAR-4 ovarian),growth (SK-OV-3 ovarian),growth (IGROV1 ovarian),growth (OVCAR-3 ovarian),growth (HS 578T breast),growth (NCI/ADR-RES ovarian)
CC(=O)C1CCC(C)=CC1=O (stereo not drawn),101%,100%,100%,103%,107%,100%,102%,108%,122%,95.6%
CN=S(=O)(NC(=O)c1ccc(Cl)cc1Cl)c1ccc(Br)s1 (stereo not drawn),94.3%,98%,97.6%,95.3%,103%,111%,101%,109%,97.8%,99.3%
Cc1ccc2nc(-c3c(N)n[nH]c3CCCO)[nH]c(=O)c2c1,77.2%,91.6%,105%,110%,106%,108%,7.26% (active),115%,103%,102%
O=C(CNC1CCCCC1)Nc1ccc(-c2nc3ccccc3s2)cc1,9.67% (active),77.6%,99.3%,94.7%,84.4%,90.8%,100%,94%,84.3%,89%
Clc1ccc2c(c1)NC1(CCSc3ccccc31)n1nccc1-2 (stereo not drawn),91.6%,94.6%,100%,92.6%,103%,111%,102%,94.6%,110%,98.6%
ClC1=C(Cl)C(Cl)=C(Cl)C1=Cc1ccc(Cl)cc1Cl,2.92% (active),-10.7% (active),2.92% (active),8.75% (active),5.94% (active),38.5%,7.32% (active),-83.7% (active),11.6%,-34.8% (active)
COc1cc(OC)c(C(=O)/C=C/c2cccc(C(F)(F)F)c2)c(OC)c1,6.07% (active),1.61% (active),14.1%,42.4%,31.4%,42.1%,11.8%,17.5%,15.4%,17.1%
CCn1cc(C(=O)O)c(=O)c2cc(F)c(N3CCN(S(=O)(=O)c4ccc(OC)c(OC)c4)CC3)cc21,88.3%,99.3%,102%,102%,110%,135%,108%,109%,,107%
COc1ccc(OC)c(-c2ccc(-c3ccccc3N)c3[nH]c4ccccc4c23)c1,81.7%,70.3%,83.8%,110%,69.6%,88.6%,59.5%,75.1%,94.3%,85.8%
COc1cc(OC)c(C(=O)/C=C/c2ccc(C(F)(F)F)cc2)c(OC)c1,31.6%,25.3%,40.3%,105%,56.5%,75.4%,52.1%,16.9%,66.2%,46.9%
COc1cc(CCn2nnc3c(Nc4ccc(N5CCOCC5)cc4)ncnc32)cc(OC)c1,64.2%,72.8%,109%,95.3%,91.1%,112%,110%,92.8%,,86.3%
O=[N+]([O-])c1cc(S(=O)(=O)OCC2CO2)ccc1Cl (stereo not drawn),1.01% (active),63.6%,87.5%,111%,106%,104%,52.6%,108%,101%,108%
COc1ccc(-c2nnc(COc3ccc(NC(=O)Nc4ccc(Cl)c(C(F)(F)F)c4)cc3F)o2)cc1,-30.1% (active),-26.2% (active),14.5%,8.75% (active),20.2%,22.1%,26%,-0.826% (active),19.1%,5.91% (active)
CC(C)(C)c1cn2cccc(C(=O)N3CCN(CC(=O)Nc4ccc(Cl)cc4C(=O)c4ccccc4Cl)CC3)c2n1,13.2%,24.1%,51%,75.1%,50.6%,91.4%,51.2%,75.7%,32.2%,39.5%
